The supplement of paper PMC6135742
Values joined by “and” are separate entries in the source; they are usually repeats but may differ in a detail not shown here. Identical values can stand only once. Counter-ions that a name gives are not always drawn. ± gives the standard deviation of the averaged measurements. Over roughly 2,600 compounds, “total cell number (DAPI+ nuclei) relative to DMSO vehicle control” has its median near -1.4; the lowest 2% begin near -23. For the sample, the lowest values were picked, then their nearest neighbours and some compounds at random.

Tested on: jimpy (Plp1 jimpy) mouse iPSC-derived oligodendrocyte progenitor cells
Assay: total cell number (DAPI+ nuclei) relative to DMSO vehicle control (SDs above negative control mean); higher = more surviving cells
Conditions: 10 µM; 3 days
Method: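 Primary phenotypic screen of >3,000 bioactive compounds (Selleck L1700 and Sigma LO1280 libraries) at a single dose of 10 µM. Compounds were added to jimpy (Plp1 mutant) mouse iPSC-derived OPCs at the start of thyroid hormone-induced oligodendrocyte differentiation, one well per compound in 384-well plates. After 3 days cells were stained for MBP, Sox10 and DAPI and imaged with an Operetta system. MBP+ oligodendrocyte number and total cell number were expressed as the number of SDs above the mean of the DMSO negative control on the same plate (n=16 control wells per plate). Hits were defined as >=4 SD for oligodendrocytes and >=2 SD for total cells.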

Row | Structure (SMILES) | total cell number
1 | CC(C)(C)C(=O)Oc1ccc(S(=O)(=O)Nc2ccccc2C(=O)NCC(=O)O)cc1 [Sivelestat sodium salt hydrate] | 0.0346
2 | OCCN1CCN(CC/C=C2/c3ccccc3Sc3ccc(C(F)(F)F)cc32)CC1 [cis-(Z)-Flupenthixol dihydrochloride] | -7.96
3 | CN(C)CCN1C(=O)c2cccc3cc(N)cc(c23)C1=O [Amonafide] | -24
4 | O=C(CCCCCN1C(=O)c2cccc3cccc(c23)C1=O)NO [Scriptaid] | -6.21
5 | CC(NC(=O)c1ccccc1/N=C/c1c(O)ccc2ccccc12)c1ccccc1 (configuration not stated) [Sirtinol] | -0.73
6 | CCC(=O)O[C@]1(C(=O)CCl)[C@@H](C)C[C@H]2[C@@H]3C[C@H](F)C4=CC(=O)C=C[C@]4(C)[C@@]3(F)[C@@H](O)C[C@@]21C [Halobetasol Propionate] | 10.4
7 | O=C(O)CC[C@H]1CC[C@@](c2cc(F)ccc2F)(S(=O)(=O)c2ccc(Cl)cc2)CC1 | 0.0291
8 | CC(C)(C)c1cnc(CSc2cnc(NC(=O)C3CCNCC3)s2)o1 | -22.9
9 | Nc1ncnc2c1nc(Br)n2C1OC2COP(=O)(O)O[C@@H]2C1O (some centres not stated) [8-Bromo-cAMP sodium] | -0.722
10 | CC(C)[C@H]1C(=O)N[C@@H](CCCNC(=N)N)C(=O)NCC(=O)N[C@@H](CC(=O)O)C(=O)N[C@H](Cc2ccccc2)C(=O)N1C [Cilengitide] | 1.19
11 | COc1cc(Nc2c(C#N)cnc3cc(OCCCN4CCN(C)CC4)c(OC)cc23)c(Cl)cc1Cl [Bosutinib] | -10.5
12 | COc1cc(C(=O)OCCCN2CCCN(CCCOC(=O)c3cc(OC)c(OC)c(OC)c3)CC2)cc(OC)c1OC [Dilazep hydrochloride] | -5.8
13 | COc1cc(Nc2c(C#N)cnc3cc(OCCCN4CCN(C)CC4)c(OC)cc23)c(Cl)cc1Cl [Bosutinib (SKI-606)] | -26.4
14 | COc1cc2/c(=N/c3ccc(Br)cc3F)nc[nH]c2cc1OCC1CCN(C)CC1 [Vandetanib (ZD6474)] | -26.7
15 | COc1cc2nc(N3CCCN(C)CC3)nc(NC3CCN(Cc4ccccc4)CC3)c2cc1OC | -10.1 and -15.2
16 | COc1ccc(C[C@H](NC(=O)[C@H](C)NC(=O)CN2CCOCC2)C(=O)N[C@@H](Cc2ccccc2)C(=O)[C@@]2(C)CO2)cc1 | -12.1
17 | CC(C)(N)c1ncc(-c2ccc(OC(F)(F)F)cc2)[nH]1 | -3.28
18 | Oc1cccc(-c2nc(N3CCOCC3)c3oc4ncccc4c3n2)c1 | -21
19 | N#CC(C#N)=C(N)/C(C#N)=C/c1cc(O)c(O)c(O)c1 [Tyrphostin 51] | -1.44
20 | C[C@@H](Oc1cc(-c2cnn(C3CCNCC3)c2)cnc1N)c1c(Cl)ccc(F)c1Cl | -27.1
21 | Fc1cc(-c2cccc3ncc(-c4cnn(C5CCNCC5)c4)nc23)cc(F)c1CN1CCOCC1 | -12.4
22 | C[C@H](Oc1cc(-c2cnn(C3CCNCC3)c2)cnc1N)c1c(Cl)ccc(F)c1Cl [(S)-crizotinib] | -15.7
23 | C=CCc1cccc(/C=N/NC(=O)CN2CCN(Cc3ccccc3)CC2)c1O | -9.01 ± 1.4
24 | O=C(Nc1ccc(S(=O)(=O)Nc2ccccc2Cl)c(Cl)c1)c1ccccn1 | 0.173

Row | Structure (SMILES) | total cell number
25 | O=c1cc2c(=O)oc3cc(O)c(O)oc3c2c(O)c1O [Galloflavin potassium] | -1.51
26 | CN1CCN(C(=O)c2cc3cc(Cl)ccc3[nH]2)CC1 | -2.98
27 | Cc1[nH]c(/C=C2\C(=O)Nc3ccc(S(=O)(=O)N(C)c4cccc(Cl)c4)cc32)c(C)c1C(=O)N1CCN(C)CC1 | -26.7
28 | Cc1[nH]c(/C=C2\C(=O)Nc3ccc(S(=O)(=O)Cc4c(Cl)cccc4Cl)cc32)c(C)c1C(=O)N1CCC[C@@H]1CN1CCCC1 | -27.2
29 | CC(C)C[C@H](NC(=O)[C@H]1O[C@@H]1C(=O)O)C(=O)NCCCCN=C(N)N | -3.4 ± 0.35
30 | CN1[C@@H]2CC[C@H]1C[C@@H](OC(=O)C(O)c1ccccc1)C2 (mixture of isomers) [DL-Homatropine hydrobromide] | 0.0407
31 | Cc1nc(NC(=O)N2CCC[C@H]2C(N)=O)sc1-c1ccnc(C(C)(C)C(F)(F)F)c1 | -10.3
32 | COc1cc(C(O)C(=O)O)ccc1O (racemic) [(±)-Vanillylmandelic acid] | -0.443
33 | CC(=O)Nc1nc(C)c(-c2ccc(Cl)c(S(=O)(=O)NCCO)c2)s1 | -15.8
34 | C[C@H](c1ccc(F)cc1CCCC(=O)O)N(c1cc(F)ccc1F)S(=O)(=O)c1ccc(Cl)cc1 | -4.06
35 | CCN(CC)CCCCCCCCOC(=O)c1cc(OC)c(OC)c(OC)c1 [TMB-8 hydrochloride] | 2.1
36 | CCN(CC)CCCCNc1ncc2cc(-c3cc(OC)cc(OC)c3)c(NC(=O)NC(C)(C)C)nc2n1 | -24.8
37 | COc1cc(OC)cc(-c2cc3cnc(N)nc3nc2NC(=O)NC(C)(C)C)c1 | -5.24
38 | C=C1CC[C@@H]2[C@](C)(CO)[C@H](O)CC[C@@]2(C)[C@@H]1C/C=C1/C(=O)OC[C@H]1O [Andrographolide] | -9.57
39 | C=CC(=O)Nc1ccc2ncnc(Nc3cccc(Br)c3)c2c1 | -13.1
40 | N[C@@H](Cc1ccc(F)cc1)C(=O)O [p-Fluoro-L-phenylalanine] | -1.39
41 | Cc1ccc([N+](=O)[O-])cc1S(=O)(=O)N(C)/N=C/c1cnc2ccc(Br)cn12 | -25.8
42 | O=C(O)C1=CO[C@@H](O[C@@H]2O[C@H](CO)[C@@H](O)[C@H](O)[C@H]2O)[C@@H]2C(CO)=CC[C@H]12 [Geniposidic acid] | -0.368
43 | COc1ccc(S(=O)(=O)Nc2nc(-c3cccc([N+](=O)[O-])c3)cs2)cc1OC | -0.431
44 | O=C(c1cc(O)c(O)c([N+](=O)[O-])c1)c1ccccc1F | 0.768
45 | CC1(C)CCC(c2ccc(Cl)cc2)=C(CN2CCN(c3ccc(C(=O)NS(=O)(=O)c4ccc(N[C@H](CCN5CCOCC5)CSc5ccccc5)c(S(=O)(=O)C(F)(F)F)c4)cc3)CC2)C1 [ABT-263 (Navitoclax)] | -16.7
46 | CN(C)CC[C@H](CSc1ccccc1)Nc1ccc(S(=O)(=O)NC(=O)c2ccc(N3CCN(Cc4ccccc4-c4ccc(Cl)cc4)CC3)cc2)cc1[N+](=O)[O-] | -23.1
47 | CC1(C)CCC(CN2CCN(c3ccc(C(=O)NS(=O)(=O)c4ccc(NCC5CCOCC5)c([N+](=O)[O-])c4)c(Oc4cnc5[nH]ccc5c4)c3)CC2)=C(c2ccc(Cl)cc2)C1 | -3.38
